In the library only some 3.5% were active in any assay of this set; here they are far more common.
BoNT-F LC inh: BoNT/F light chain protease inhibitors, primary screen, biochemical, flow cytometry, MLPCN library; inhibition, % at 10 µM; Multiplex microsphere protease cleavage assay; Botulinum neurotoxin type F light chain protease (Clostridium botulinum); 360,000 tested, 0.22% active; in the data active = inhibition above about 35%, passing the limit was not always enough; inconclusive = no clear call, values can overlap the other calls
Vc quorum ag: inducers of Vibrio cholerae quorum light production without autoinducers, primary screen, BH1578 luxS cqsA deficient, single point; V. cholerae BH1578 lux reporter, luminescence, 6 h; activation, % at 18.7 µM; 350,000 tested, 0.16% active; AID 588436, 2011; in the data active = activation mostly above about 9.7%, no sharp cut-off; inconclusive = no clear call, values can overlap the other calls; inactive = mostly below about 3.7%
BoNT A protease: BoNT/A light chain protease inhibitors, primary screen, biochemical, flow cytometry, MLPCN library | Botulinum neurotoxin type A light chain protease (Clostridium botulinum A str. ATCC 3502) | multiplex microsphere protease substrate cleavage | inhibition, % at 10 µM | 360,000 tested, 0.17% active
Anthrax LF prot: Bacillus anthracis LF protease inhibitors, primary screen, biochemical, multiplex microsphere, MLPCN library. multiplex microsphere protease cleavage assay. inhibition, % at 10 µM. 360,000 tested, 0.12% active
Autofluor counter: compound fluorescence in toxin protease inhibitor counterscreen. AID 624483. 360,000 tested, 3.1% active. fluorescence intensity (no concentration beside the values). compound autofluorescence counterscreen, microsphere flow cytometry; active compounds read high; in the data active = fluorescence intensity above about 16000; inconclusive = no clear call, values can overlap the other calls
Each line names hits and unclear results; the compound was inactive in the other large screens. Cut-off read from the data, not from the text of the source, unless noted: active = inhibition above about 30%; inconclusive = no clear call, values can overlap the other calls; inactive = below that.

CCCCNC(=O)CCC(=O)Nc1ncc(-c2ccc(C)cc2)n1C	BoNT A protease inconclusive, Autofluor counter 20268
COc1ccc(S(=O)(=O)N2Cc3ccccc3CC2C(=O)Nc2ccc3c(c2)OCO3)cc1 (stereo not drawn)	none
O=C(NCc1ccccn1)c1ccc(Cl)cc1Cl	Autofluor counter 18047
CC(=O)C12CCCCC1CC1C3CC(C)C4(O)CC(=O)CCC4(C)C3CCC12C (stereo not drawn)	BoNT-F LC inh 35.2
O=C(NCc1cc([N+](=O)[O-])ccc1O)c1cccc(NS(=O)(=O)c2ccccc2)c1	none
COc1cccc(C(=O)COC(=O)CCC(=O)NC2CCCCC2)c1	none
Cc1cc2n(n1)C(c1ccsc1)Nc1ccccc1-2 (stereo not drawn)	none
O=C(CSc1ncn[nH]1)N1CCCCC1	none
CCc1nnc(NC(=O)C2CCCN2C(=O)Nc2ccc(Cl)cc2)s1 (stereo not drawn)	none
O=c1sc2ccccc2n1CCOc1ccccc1	Autofluor counter 23573
O=C(OCC(=O)N1CCc2ccccc21)c1ccc(Cl)nc1	Autofluor counter 23913
CCOC(=O)CC(=O)Nc1ccc(C(=O)OCC)cc1	BoNT-F LC inh inconclusive
CCc1cccc(C)c1NC(=S)NCc1ccc2[nH]c(C)cc2c1	BoNT A protease 39.9
O=C(CN1CC(=O)Nc2ccccc21)NCCc1ccc(Cl)cc1Cl	none
COCCNC(=O)C1(C)CCN(C(=O)c2ccc(OC)c(F)c2)C1 (stereo not drawn)	none
CCCCc1cc(=O)oc2cc(C)cc(OCC(=O)O)c12	BoNT A protease inconclusive, Autofluor counter 21248
CCCOP(=O)(c1ccc(N(C)C)cc1)C(O)c1cccnc1 (stereo not drawn)	Autofluor counter 19815
CC(=O)c1cn(Cc2ccccc2)c(=O)n(Cc2ccc(F)cc2)c1=O	none
CCOC(=O)c1ccc(NC(=O)Nc2cc(C)on2)cc1	Autofluor counter 16267
Cc1ccc(C(O)c2nc3ccccc3n2C)cc1 (stereo not drawn)	BoNT-F LC inh 35.4
CC(C)Oc1cccc(-c2cc(C(=O)NN3CCOCC3)c3ccccc3n2)c1	none
COC(=O)c1ccc(CSc2nnnn2C)o1	none
Cc1cccc(N2C(=O)/C(=C/c3cccnc3)SC2=S)c1	none
CC(=O)NC12CC3CC(CC(CC(=O)O)(C3)C1)C2	Autofluor counter 21352
Cc1cc(C)cc(NS(=O)(=O)c2ccc3oc(=O)ccc3c2)c1	Autofluor counter 23250
CCC(C)(C)n1nnnc1C(C(C)C)N(CCN1CCOCC1)Cc1cc2cccc(C)c2[nH]c1=O (stereo not drawn)	Autofluor counter 21802
CCOc1cc(C2c3c(n[nH]c3C)C(=O)N2c2ccc(Br)cc2)ccc1O (stereo not drawn)	BoNT-F LC inh 51
CCc1ccc(NC(=O)N(C2CCCCC2)C(C)c2cccnc2)cc1 (stereo not drawn)	Autofluor counter 20168
C=CCSc1nnc(-c2ccc(Cl)cc2Cl)o1	Autofluor counter 17125
O=C1NC[C@@H](CCCCN2C[C@H](Cc3ccc(O)cc3)N(CCC3CCCCC3)C(=O)C2=O)N(CC2CCCCC2)C1=O	none (no result: Vc quorum ag)
COc1ccc(CCC(C)NC(=O)Cc2ccc(OC)c(OC)c2)c(OC)c1 (stereo not drawn)	none
COc1ccc(OC)c(C(=O)CSc2nc3c(c(=O)n(C)c(=O)n3C)n2C(C)C)c1	none
COc1ccc(C2CC(=O)C3=C(C2)NC(C)=C(C(=O)Nc2ccccc2C)C3c2coc3ccc(C)cc3c2=O)cc1OC (stereo not drawn)	BoNT A protease inconclusive, Autofluor counter 23361
CC(=NCc1cccnc1)c1c(O)n(C2CCCCC2)c(=O)[nH]c1=O	BoNT A protease inconclusive, Autofluor counter 22369
CCOC(=O)c1ccccc1NC(=O)C1=COCCO1	BoNT-F LC inh inconclusive
COc1ccc(Cl)cc1NC(=O)CN(C)C(=O)CCC(=O)c1cc(C)sc1C	none (no result: BoNT-F LC inh, BoNT A protease, Anthrax LF prot, Autofluor counter)
COc1ccc(CCN=C(N)NS(=O)(=O)c2cc(F)ccc2F)cc1	none
COc1ccc(CCNc2c(C)c(C)nc3ncnn23)cc1	none
CC1=C(C(=O)N2CCOCC2)C(c2ccsc2)C2=C(CCCC2=O)N1 (stereo not drawn)	Autofluor counter 22793
CCn1c(SCc2nc(-c3ccccc3)no2)nnc1-c1cccs1	none
Cc1cc(/C=C2/SC(=S)N(c3ccc([N+](=O)[O-])cc3)C2=O)c(C)n1-c1cccnc1	BoNT A protease 32.9
Cc1csc(SCC(=O)Nc2ccc(S(=O)(=O)N3CCCC3)cc2)n1	none
C=CCn1c(=NC(=O)c2ccccc2[N+](=O)[O-])sc2cc(S(C)(=O)=O)ccc21	none
COc1cccc(NS(=O)(=O)c2ccc(S(=O)(=O)N3CCOCC3)cc2)c1	Autofluor counter 17066
CC(C)COC(=O)N1CCN(S(=O)(=O)c2ccc3c(c2)CCC3)CC1	none
COc1ccc(S(=O)(=O)N2CCOCC2)cc1NC(=O)c1ccc(OC(F)F)cc1	none (no result: BoNT-F LC inh, BoNT A protease, Anthrax LF prot, Autofluor counter)
CCn1c2ccccc2c2nc3cc(S(=O)(=O)N4CCOCC4)ccc3nc21	BoNT A protease 39.6, Anthrax LF prot 33.0
CCC(=O)Nc1cccc(NC(=S)NC(=O)c2ccccc2C)c1	none
O=C(CN(Cc1cccs1)C(=O)CNS(=O)(=O)c1ccccc1)NC1CCCC1	none
CCN(CC)C(=O)Oc1ccc2c(=O)c(-c3ccccc3)coc2c1	Autofluor counter 21592
COc1ccc2c(C)cc(SCC#N)nc2c1	Autofluor counter 16543
Cc1ccc(CNC(=O)Cn2nnc(C(=O)Nc3cc(C)ccc3C)c2N)cc1	none
COCCN(C(=O)CSc1nnc(-c2ccccc2F)n1N)c1c(N)n(Cc2ccccc2)c(=O)[nH]c1=O	none
CC(NS(=O)(=O)c1ccc(F)cc1)C(c1cccs1)N1CCN(C)CC1 (stereo not drawn)	Autofluor counter 24274
c1ccc(CNc2ccc(CNc3ncn[nH]3)cc2)cc1	BoNT A protease inconclusive, Autofluor counter 22732
CC(CCc1ccccc1)NC(=O)Cc1ccc(Br)cc1 (stereo not drawn)	none
COc1nc(OC)nc(N2CCC(C(=O)Nc3cccc4ccccc34)CC2)n1	Autofluor counter 23395
C=CCn1c(O)c(C(CC)=NCCN2CCOCC2)c(=O)[nH]c1=O	Autofluor counter 19747
COC(=O)c1ccc(NC(=O)CCc2c(C)nc3ncnn3c2C)cc1	Autofluor counter 22498
N#CC1=C(N)SC(N)=C(C#N)C1C1CC=CCC1 (stereo not drawn)	none
CC(C)(O)C(=O)NNC(=S)Nc1ccc(F)c(Cl)c1	none
CCn1c(SCC(=O)c2c[nH]c3ccccc23)nnc1-c1cccs1	none (no result: BoNT-F LC inh, BoNT A protease, Anthrax LF prot, Autofluor counter)
COc1ccccc1Oc1ccc(S(=O)(=O)N2CCCC2)cc1	Autofluor counter 23093
COc1ccc(NC(=O)CC2C(=O)N(c3cccc(OC)c3)C(=O)N2C(C)C)cc1 (stereo not drawn)	none
O=c1nc(/C=C/c2cc([N+](=O)[O-])ccc2Cl)cc(C(F)(F)F)[nH]1	Autofluor counter 22027
